Test results taken from article PMC7862700, “An all-to-all approach to the identification of sequence-specific readers for epigenetic DNA modifications on cytosine”.

Tests used:
Test in all cases: DAPPL (digital affinity profiling via proximity ligation, sequencing); 10 mM Tris-HCl pH 7.5, 50 mM NaCl, 1 mM DTT, 4% glycerol, room temperature, 30 min; GST-TFs on glutathione beads, 16-mer random dsDNA library, 0.1% formaldehyde crosslink after washing; high values mean tight binding
FEV = target: T1, FEV (Homo sapiens, UniProt Q99581 1-238); conditions: protein: recombinant; tags: N-terminal GST; dsDNA, one strand shown
T1 sequence: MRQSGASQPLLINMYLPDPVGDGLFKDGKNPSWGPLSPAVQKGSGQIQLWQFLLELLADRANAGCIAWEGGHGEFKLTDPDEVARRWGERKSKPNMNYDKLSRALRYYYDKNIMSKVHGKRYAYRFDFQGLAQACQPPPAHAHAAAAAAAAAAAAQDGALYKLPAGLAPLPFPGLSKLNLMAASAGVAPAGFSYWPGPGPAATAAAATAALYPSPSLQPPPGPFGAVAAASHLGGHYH
Method in brief: (§1)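 Yeast served to express human transcription factors as GST fusions, which were then captured on glutathione beads and labelled with DNA barcodes. Pooled with a tag-only sample, they were incubated with 200 nmole of a 16-mer random double-stranded DNA library for 30 min at room temperature in Tris/NaCl/DTT/glycerol buffer, washed, crosslinked with 0.1% formaldehyde, ligated by proximity, amplified by PCR and sequenced. Dividing each hexamer's read frequency for a factor by its frequency for the tag-only sample gives the binding signal.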

ETV5 = ETV5 (Homo sapiens, UniProt P41161 1-510); conditions: protein: recombinant; tags: N-terminal GST; dsDNA, one strand shown
Method in brief: as §1

HSF1 = HSF1 (Homo sapiens, UniProt Q00613 1-529); conditions: protein: recombinant; tags: N-terminal GST; chain copies: 3; dsDNA, one strand shown
Method in brief: as §1

SPIC = target: T2, SPIC (Homo sapiens, UniProt Q8N5J4 1-248); conditions: protein: recombinant; tags: N-terminal GST; dsDNA, one strand shown
T2 sequence: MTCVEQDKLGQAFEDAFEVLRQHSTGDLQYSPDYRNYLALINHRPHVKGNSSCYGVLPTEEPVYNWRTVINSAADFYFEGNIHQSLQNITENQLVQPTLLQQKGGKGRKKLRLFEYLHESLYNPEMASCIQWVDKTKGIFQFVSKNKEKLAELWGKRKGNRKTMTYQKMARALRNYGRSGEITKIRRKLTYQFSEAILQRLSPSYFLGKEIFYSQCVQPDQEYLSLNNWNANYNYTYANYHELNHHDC
Method in brief: as §1

ELF4 = ELF4 (Homo sapiens, UniProt Q99607 1-663); conditions: protein: recombinant; tags: N-terminal GST; dsDNA, one strand shown
Method in brief: as §1

ELK4 = target: T3, ELK4 (Homo sapiens, UniProt P28324-2 1-405); conditions: protein: recombinant; tags: N-terminal GST; dsDNA, one strand shown
T3 sequence: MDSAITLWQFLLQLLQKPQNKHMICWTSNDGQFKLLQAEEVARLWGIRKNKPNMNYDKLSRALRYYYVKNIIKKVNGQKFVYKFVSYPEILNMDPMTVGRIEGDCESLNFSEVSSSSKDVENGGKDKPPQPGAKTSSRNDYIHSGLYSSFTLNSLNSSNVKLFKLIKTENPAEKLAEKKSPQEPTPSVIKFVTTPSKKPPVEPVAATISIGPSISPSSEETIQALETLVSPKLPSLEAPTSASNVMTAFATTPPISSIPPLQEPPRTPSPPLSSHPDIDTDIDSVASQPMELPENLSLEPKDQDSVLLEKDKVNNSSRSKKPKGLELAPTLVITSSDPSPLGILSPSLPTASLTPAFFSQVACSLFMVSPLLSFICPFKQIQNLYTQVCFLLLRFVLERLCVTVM
Method in brief: as §1

ETV2 = target: T4, ETV2 (Homo sapiens, UniProt O00321 1-342); conditions: protein: recombinant; tags: N-terminal GST; dsDNA, one strand shown
T4 sequence: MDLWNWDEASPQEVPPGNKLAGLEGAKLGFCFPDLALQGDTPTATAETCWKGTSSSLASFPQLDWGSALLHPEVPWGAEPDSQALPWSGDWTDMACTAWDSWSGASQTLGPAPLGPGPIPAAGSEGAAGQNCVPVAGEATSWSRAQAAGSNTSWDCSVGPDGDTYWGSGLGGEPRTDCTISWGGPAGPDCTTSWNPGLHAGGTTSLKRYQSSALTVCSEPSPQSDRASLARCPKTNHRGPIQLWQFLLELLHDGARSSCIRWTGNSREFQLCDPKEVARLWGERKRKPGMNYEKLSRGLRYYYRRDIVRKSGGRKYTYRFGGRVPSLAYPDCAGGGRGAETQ
Method in brief: as §1

ELF3 = target: T5, ELF3 (Homo sapiens, UniProt P78545 1-371); conditions: protein: recombinant; tags: N-terminal GST; dsDNA, one strand shown
T5 sequence: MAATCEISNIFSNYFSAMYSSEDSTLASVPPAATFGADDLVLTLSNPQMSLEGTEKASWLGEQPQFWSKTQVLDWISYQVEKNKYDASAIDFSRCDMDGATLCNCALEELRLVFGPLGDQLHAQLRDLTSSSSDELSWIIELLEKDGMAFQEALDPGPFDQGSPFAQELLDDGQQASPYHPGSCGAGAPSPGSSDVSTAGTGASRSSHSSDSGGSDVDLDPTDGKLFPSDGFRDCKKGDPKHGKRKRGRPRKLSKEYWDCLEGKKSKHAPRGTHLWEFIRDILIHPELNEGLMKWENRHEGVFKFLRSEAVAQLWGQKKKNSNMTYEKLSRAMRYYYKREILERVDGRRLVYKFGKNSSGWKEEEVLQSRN
Method in brief: as §1

CRX = CRX (Homo sapiens, UniProt O43186 1-299); conditions: protein: recombinant; tags: N-terminal GST; dsDNA, one strand shown
Method in brief: as §1

ETV1 = ETV1 (Homo sapiens, UniProt P50549 1-477); conditions: protein: recombinant; tags: N-terminal GST; dsDNA, one strand shown
Method in brief: as §1

ERF = target: T6, ERF (Homo sapiens, UniProt P50548 1-548); conditions: protein: recombinant; tags: N-terminal GST; dsDNA, one strand shown
T6 sequence: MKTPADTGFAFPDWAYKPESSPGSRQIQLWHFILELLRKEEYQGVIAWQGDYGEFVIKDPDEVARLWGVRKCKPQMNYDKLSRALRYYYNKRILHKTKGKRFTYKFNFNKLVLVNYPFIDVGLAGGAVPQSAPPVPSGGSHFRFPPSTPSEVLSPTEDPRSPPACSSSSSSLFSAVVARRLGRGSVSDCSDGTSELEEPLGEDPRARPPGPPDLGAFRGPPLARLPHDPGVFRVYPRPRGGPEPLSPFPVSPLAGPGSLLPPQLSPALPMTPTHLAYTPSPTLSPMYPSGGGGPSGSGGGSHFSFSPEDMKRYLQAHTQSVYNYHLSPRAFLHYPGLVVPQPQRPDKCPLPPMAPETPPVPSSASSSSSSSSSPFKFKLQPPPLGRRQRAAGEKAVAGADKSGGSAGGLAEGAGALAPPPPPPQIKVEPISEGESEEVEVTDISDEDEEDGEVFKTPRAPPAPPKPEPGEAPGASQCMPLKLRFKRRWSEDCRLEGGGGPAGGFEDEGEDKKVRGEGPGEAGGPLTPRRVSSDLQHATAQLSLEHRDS
Method in brief: as §1

ETV3L = target: T7, ETV3L (Homo sapiens, UniProt Q6ZN32 1-361); conditions: protein: recombinant; tags: N-terminal GST; dsDNA, one strand shown
T7 sequence: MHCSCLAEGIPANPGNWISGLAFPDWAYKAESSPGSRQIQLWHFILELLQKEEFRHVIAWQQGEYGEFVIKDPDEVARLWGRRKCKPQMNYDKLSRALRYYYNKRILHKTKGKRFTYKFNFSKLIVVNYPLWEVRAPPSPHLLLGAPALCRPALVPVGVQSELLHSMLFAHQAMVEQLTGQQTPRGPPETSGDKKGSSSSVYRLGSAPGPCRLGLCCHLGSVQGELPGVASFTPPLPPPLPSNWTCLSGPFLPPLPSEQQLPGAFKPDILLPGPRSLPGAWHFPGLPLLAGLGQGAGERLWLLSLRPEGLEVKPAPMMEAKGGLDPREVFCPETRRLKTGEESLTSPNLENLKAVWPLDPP
Method in brief: as §1

ETS2 = target: T8, ETS2 (Homo sapiens, UniProt P15036 1-469); conditions: protein: recombinant; tags: N-terminal GST; dsDNA, one strand shown
T8 sequence: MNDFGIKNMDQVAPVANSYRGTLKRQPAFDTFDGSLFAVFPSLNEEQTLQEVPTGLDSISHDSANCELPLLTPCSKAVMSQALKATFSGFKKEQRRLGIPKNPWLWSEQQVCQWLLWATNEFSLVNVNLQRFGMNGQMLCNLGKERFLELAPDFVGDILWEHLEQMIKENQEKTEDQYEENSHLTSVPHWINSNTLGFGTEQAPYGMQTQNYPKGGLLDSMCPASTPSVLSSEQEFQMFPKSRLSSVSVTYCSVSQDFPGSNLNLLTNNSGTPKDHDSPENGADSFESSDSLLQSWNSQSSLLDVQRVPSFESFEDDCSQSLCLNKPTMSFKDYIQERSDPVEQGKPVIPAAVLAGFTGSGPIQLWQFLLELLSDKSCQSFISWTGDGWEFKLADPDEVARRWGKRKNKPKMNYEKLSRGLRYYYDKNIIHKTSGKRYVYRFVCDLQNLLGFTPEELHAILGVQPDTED
Method in brief: as §1

SPDEF = target: T9, SPDEF (Homo sapiens, UniProt O95238 1-335); conditions: protein: recombinant; tags: N-terminal GST; dsDNA, one strand shown
T9 sequence: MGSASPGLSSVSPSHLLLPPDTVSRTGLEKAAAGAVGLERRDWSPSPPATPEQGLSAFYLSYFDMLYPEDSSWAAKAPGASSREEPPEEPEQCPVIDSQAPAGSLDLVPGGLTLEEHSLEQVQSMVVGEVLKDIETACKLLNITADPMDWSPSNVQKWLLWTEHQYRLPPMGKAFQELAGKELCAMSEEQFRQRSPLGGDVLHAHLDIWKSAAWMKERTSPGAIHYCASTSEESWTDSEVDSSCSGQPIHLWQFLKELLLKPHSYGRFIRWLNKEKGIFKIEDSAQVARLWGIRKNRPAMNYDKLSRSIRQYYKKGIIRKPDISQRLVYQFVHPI
Method in brief: as §1

ETV7 = target: T10, ETV7 (Homo sapiens, UniProt Q9Y603 1-341); conditions: protein: recombinant; tags: N-terminal GST; dsDNA, one strand shown
T10 sequence: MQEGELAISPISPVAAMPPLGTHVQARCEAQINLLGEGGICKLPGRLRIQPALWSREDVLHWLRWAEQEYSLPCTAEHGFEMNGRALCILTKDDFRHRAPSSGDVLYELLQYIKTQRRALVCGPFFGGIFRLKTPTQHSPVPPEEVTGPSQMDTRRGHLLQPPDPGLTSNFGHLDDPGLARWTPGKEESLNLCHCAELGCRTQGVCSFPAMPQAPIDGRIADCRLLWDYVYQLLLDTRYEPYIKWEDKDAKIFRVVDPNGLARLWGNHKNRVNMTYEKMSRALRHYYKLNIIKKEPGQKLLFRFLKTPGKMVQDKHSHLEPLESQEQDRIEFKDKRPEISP
Method in brief: as §1

ELF5 = target: T11, ELF5 (Homo sapiens, UniProt Q9UKW6-2 1-255); conditions: protein: recombinant; tags: N-terminal GST; dsDNA, one strand shown
T11 sequence: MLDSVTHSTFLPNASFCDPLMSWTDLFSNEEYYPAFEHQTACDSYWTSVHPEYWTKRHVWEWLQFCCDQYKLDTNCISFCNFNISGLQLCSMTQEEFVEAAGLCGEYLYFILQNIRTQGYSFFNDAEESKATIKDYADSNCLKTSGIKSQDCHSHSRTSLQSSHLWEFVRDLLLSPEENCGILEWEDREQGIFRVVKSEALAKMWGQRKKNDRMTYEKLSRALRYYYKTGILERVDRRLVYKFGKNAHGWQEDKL
Method in brief: as §1

ETV3 = target: T12, ETV3 (Homo sapiens, UniProt P41162-2 1-143); conditions: protein: recombinant; tags: N-terminal GST; dsDNA, one strand shown
T12 sequence: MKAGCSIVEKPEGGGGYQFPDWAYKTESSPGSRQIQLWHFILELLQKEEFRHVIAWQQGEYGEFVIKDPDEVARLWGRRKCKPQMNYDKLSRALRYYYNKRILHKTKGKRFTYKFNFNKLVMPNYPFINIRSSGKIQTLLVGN
Method in brief: as §1

ETV6 = ETV6 (Homo sapiens, UniProt P41212 1-452); conditions: protein: recombinant; tags: N-terminal GST; dsDNA, one strand shown
Method in brief: as §1

ETV1, sequence (P50549 whole entry): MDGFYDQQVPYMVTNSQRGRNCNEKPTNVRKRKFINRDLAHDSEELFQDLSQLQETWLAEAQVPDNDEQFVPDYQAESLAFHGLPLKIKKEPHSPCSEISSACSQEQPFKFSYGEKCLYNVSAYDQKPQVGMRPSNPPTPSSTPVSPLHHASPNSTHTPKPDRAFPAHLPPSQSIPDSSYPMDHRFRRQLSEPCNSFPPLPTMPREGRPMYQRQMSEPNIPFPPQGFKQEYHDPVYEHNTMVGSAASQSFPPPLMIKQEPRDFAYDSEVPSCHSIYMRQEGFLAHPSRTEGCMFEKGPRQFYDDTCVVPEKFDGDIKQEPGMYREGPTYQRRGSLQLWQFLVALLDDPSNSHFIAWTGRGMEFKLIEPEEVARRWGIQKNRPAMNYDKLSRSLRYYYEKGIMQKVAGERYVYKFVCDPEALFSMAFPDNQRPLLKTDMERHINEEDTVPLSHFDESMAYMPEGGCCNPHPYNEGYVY
ETV5, sequence (P41161 whole entry): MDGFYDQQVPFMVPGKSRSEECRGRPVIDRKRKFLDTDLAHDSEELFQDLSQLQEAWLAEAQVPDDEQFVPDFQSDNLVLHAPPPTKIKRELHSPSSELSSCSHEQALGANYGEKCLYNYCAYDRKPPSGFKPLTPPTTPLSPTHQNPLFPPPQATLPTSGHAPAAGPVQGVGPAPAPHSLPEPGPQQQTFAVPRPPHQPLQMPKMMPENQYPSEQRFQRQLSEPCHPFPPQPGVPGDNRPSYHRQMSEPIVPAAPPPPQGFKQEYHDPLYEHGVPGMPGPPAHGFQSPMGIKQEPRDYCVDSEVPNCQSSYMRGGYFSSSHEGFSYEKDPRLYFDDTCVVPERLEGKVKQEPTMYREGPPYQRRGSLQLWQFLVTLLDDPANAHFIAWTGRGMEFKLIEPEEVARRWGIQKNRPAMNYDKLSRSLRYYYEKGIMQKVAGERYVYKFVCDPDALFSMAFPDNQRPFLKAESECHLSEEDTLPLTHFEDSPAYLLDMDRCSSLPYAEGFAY
ETV6, sequence (P41212 whole entry): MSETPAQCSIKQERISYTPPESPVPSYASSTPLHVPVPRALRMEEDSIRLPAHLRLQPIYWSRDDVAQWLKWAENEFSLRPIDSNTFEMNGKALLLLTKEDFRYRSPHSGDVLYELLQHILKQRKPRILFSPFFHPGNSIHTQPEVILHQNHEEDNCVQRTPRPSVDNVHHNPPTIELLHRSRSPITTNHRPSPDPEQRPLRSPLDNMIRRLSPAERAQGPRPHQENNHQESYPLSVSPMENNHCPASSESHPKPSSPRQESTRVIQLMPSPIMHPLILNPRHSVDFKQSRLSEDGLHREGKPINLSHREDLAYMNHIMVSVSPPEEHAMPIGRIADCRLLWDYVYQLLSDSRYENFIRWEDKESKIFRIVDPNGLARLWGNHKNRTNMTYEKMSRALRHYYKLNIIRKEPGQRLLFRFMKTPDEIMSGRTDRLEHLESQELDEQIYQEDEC
ELF4, sequence (Q99607 whole entry): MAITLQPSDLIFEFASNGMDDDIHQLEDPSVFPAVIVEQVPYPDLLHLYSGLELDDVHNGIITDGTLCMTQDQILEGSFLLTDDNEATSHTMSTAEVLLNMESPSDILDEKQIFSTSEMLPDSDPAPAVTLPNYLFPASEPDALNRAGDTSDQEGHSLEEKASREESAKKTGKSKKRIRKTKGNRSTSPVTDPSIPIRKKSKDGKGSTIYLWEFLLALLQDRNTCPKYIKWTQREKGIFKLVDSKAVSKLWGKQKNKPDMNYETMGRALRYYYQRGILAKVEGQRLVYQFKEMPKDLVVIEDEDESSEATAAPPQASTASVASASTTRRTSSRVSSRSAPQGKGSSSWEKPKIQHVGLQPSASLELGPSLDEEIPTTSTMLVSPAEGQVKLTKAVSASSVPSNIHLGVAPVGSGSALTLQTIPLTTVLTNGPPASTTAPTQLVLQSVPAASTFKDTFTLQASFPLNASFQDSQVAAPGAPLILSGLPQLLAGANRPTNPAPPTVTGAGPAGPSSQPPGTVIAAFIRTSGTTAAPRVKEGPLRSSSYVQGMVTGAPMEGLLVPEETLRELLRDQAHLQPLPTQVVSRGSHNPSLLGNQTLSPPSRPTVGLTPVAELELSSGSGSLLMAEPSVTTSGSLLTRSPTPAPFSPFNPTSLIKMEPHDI
CRX, sequence (O43186 whole entry): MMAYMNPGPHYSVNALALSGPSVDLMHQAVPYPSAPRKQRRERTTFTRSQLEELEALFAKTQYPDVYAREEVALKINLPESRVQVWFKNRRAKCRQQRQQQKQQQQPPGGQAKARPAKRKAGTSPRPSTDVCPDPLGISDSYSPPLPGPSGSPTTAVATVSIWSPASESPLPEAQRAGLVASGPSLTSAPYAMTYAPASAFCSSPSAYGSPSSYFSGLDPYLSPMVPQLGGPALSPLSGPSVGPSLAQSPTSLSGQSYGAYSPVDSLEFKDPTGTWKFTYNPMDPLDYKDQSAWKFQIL
HSF1, sequence (Q00613 whole entry): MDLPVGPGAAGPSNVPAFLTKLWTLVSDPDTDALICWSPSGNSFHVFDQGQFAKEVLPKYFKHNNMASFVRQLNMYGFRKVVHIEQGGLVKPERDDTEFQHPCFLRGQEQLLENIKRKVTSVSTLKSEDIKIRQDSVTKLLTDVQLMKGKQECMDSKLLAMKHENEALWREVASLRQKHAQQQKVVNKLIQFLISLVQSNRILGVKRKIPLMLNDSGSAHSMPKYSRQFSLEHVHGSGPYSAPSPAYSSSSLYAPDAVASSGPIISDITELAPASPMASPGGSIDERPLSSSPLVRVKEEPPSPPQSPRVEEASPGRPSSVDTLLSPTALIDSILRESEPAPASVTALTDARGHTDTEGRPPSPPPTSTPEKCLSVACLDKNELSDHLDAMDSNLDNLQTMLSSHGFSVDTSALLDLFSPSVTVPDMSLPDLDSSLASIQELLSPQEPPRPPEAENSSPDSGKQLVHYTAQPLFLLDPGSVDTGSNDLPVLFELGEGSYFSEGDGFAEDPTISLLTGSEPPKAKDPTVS

## CAATAT
FEV
  binding signal: 1.25 fold enrichment (6-mer frequency, TF over GST control)
ETV5
  binding signal: 1.33 fold enrichment (6-mer frequency, TF over GST control)
HSF1
  binding signal: 1.11 fold enrichment (6-mer frequency, TF over GST control)
SPIC
  binding signal: 1.23 fold enrichment (6-mer frequency, TF over GST control)
ELF4
  binding signal: 1.28 fold enrichment (6-mer frequency, TF over GST control)
ELK4
  binding signal: 1.31 fold enrichment (6-mer frequency, TF over GST control)
ETV2
  binding signal: 1.29 fold enrichment (6-mer frequency, TF over GST control)
ELF3
  binding signal: 1.28 fold enrichment (6-mer frequency, TF over GST control)
CRX
  binding signal: 1.15 fold enrichment (6-mer frequency, TF over GST control)
ETV1
  binding signal: 1.27 fold enrichment (6-mer frequency, TF over GST control)
ERF
  binding signal: 1.28 fold enrichment (6-mer frequency, TF over GST control)
ETV3L
  binding signal: 1.26 fold enrichment (6-mer frequency, TF over GST control)
ETS2
  binding signal: 1.28 fold enrichment (6-mer frequency, TF over GST control)
SPDEF
  binding signal: 1.34 fold enrichment (6-mer frequency, TF over GST control)
ETV7
  binding signal: 1.27 fold enrichment (6-mer frequency, TF over GST control)
ELF5
  binding signal: 1.2 fold enrichment (6-mer frequency, TF over GST control)
ETV3
  binding signal: 1.33 fold enrichment (6-mer frequency, TF over GST control)
ETV6
  binding signal: 1.23 fold enrichment (6-mer frequency, TF over GST control)
